According to PubChem BioAssay AID1159580 (chemical genetic matrix, 2015):
Screen size: about 5,500 compounds; about 2,000 (36%) were called active. About 18% were inconclusive and are not listed. No stated cut-off is given here; in the data, active means normalized growth mostly below about 0.91 (no sharp cut-off); inconclusive means no clear call, values can overlap the other calls; inactive means mostly above about 0.92. The list shows a part of the results.

Assay: chemical genetic growth profiling, strain panel (AID 1159580);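 further: tested at 20 µM; growth read once vehicle control cultures reached saturation at 30 °C; 1 = growth at the plate median or of vehicle wells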
Conditions: S. cerevisiae deletion strains, growth OD

Measured: normalized growth

CCOC(=O)c1[nH]c(Cc2[nH]c(C(=O)OCC)c(C)c2C)c(C)c1C
inactive: locus YAL013W, strain DEP1, stronger effect = lower value 1 | locus YBR229C, strain ROT2, stronger effect = lower value 1.02 | locus YCL061C, strain MRC1, stronger effect = lower value 1.02 | locus YDL101C, strain DUN1, stronger effect = lower value 1.03 | locus YDL134C, strain PPH21, stronger effect = lower value 1.01 | locus YDR150W, strain NUM1, stronger effect = lower value 0.978 | locus YEL061C, strain CIN8, stronger effect = lower value 1.01 | locus YGR078C, strain PAC10, stronger effect = lower value 1.02 | locus YHR030C, strain SLT2, stronger effect = lower value 1.06 | locus YHR087W, strain rtc3, stronger effect = lower value 1.01 | locus YJR043C, strain POL32, stronger effect = lower value 1.04 | locus YKL190W, strain CNB1, stronger effect = lower value 1.01 | locus YLR039C, strain RIC1, stronger effect = lower value 0.981 | locus YLR058C, strain SHM2 (second series), stronger effect = lower value 1.02 | locus YLR085C, strain ARP6, stronger effect = lower value 1.01 | locus YLR262C, strain YPT6, stronger effect = lower value 0.981 | locus YML094W, strain GIM5, stronger effect = lower value 0.988 | locus YMR219W, strain ESC1, stronger effect = lower value 1.01 | locus YMR263W, strain SAP30, stronger effect = lower value 1.02 | locus YMR307W, strain GAS1, stronger effect = lower value 0.948 | locus YNL153C, strain GIM3, stronger effect = lower value 1.02 | locus YNL298W, strain CLA4 (second series), stronger effect = lower value 1.04 | locus YNL322C, strain KRE1, stronger effect = lower value 1 | locus YNR030W, strain Alg12, stronger effect = lower value 1.04 | locus YPL055C, strain LGE1, stronger effect = lower value 0.994 | locus YPL241C, strain CIN2, stronger effect = lower value 1.01 | locus YPR135W, strain CTF4, stronger effect = lower value 1.08
